The campaign covered roughly 39,000 compounds. About 1,500 (3.8%) were called active. The sample holds actives, similar compounds and a random draw of the others, so the mix is not that of the screen.

The subject of this test is HSkMC (human skeletal muscle cells). The test is described as follows: cytotoxicity call (relative viability < 0.9). Particulars: 10 µM.
`COc1cccc(C#Cc2ccc([C@H]3[C@H](CO)N4C(=O)CN(S(=O)(=O)c5ccccc5C)C[C@@H]34)cc2)c1`: the cytotoxicity call was “inactive”.
On to `COCC#Cc1ccc2c(c1)O[C@@H](CN(C)C(=O)C1CCOCC1)[C@H](C)CN([C@@H](C)CO)S2(=O)=O`, for which the cytotoxicity call is “inactive”.
The entry for `N#Cc1ccc(-c2cccs2)nc1` is “inactive”; for `C[C@@H]1CN([C@@H](C)CO)C(=O)c2c(c3ccccc3n2C)-c2ccccc2CO[C@H]1CN(C)Cc1ccc(C(F)(F)F)cc1` it is “active”.
The entry for `COc1ccc([Si](C)(C)[C@H]2[C@H](CCn3cc([C@H](O)c4ccccc4)nn3)O[C@@]3(C(=O)N(C)c4c(Br)cc(C)cc43)[C@@H]2C)cc1` is “inactive”; for `C[C@@H]1CN([C@@H](C)CO)C(=O)c2cc(NC(=O)Nc3ccc(C(F)(F)F)cc3)ccc2O[C@@H]1CN(C)Cc1ccc(Cl)c(Cl)c1` it is “active”; for `C[C@@H]1CCCCO[C@@H](CN(C)C(=O)CCCN(C)C)[C@H](C)CN([C@H](C)CO)C(=O)c2cc(NC(=O)Nc3ccc(C(F)(F)F)cc3)ccc2O1` it is “inactive”.
The entry for `COCC(=O)N1C[C@@H](C)[C@H](OC)CN(C)C(=O)c2cc(NC(=O)c3ccc(OC)cc3)ccc2OC[C@H]1C` is “inactive”.
In the case of `C[C@H]1CN([C@@H](C)CO)C(=O)Cc2cc(NC(=O)Nc3ccc(C(F)(F)F)cc3)ccc2O[C@H]1CN(C)C(=O)NC1CCCCC1`, the cytotoxicity call was “inactive”.
As to `Cc1cc(C(=O)Nc2ccc3c(c2)C(=O)N(C)[C@@H]2CC[C@H](CC(=O)NCC(F)(F)F)O[C@@H]2CO3)no1`, the cytotoxicity call was “inactive”.
As for `COc1ccc(NC(=O)Nc2ccc3c(c2)CC(=O)N([C@@H](C)CO)C[C@@H](C)[C@H](CN(C)Cc2ccc(C(F)(F)F)cc2)O3)cc1`, the entry is “inactive”; as for `COc1ccc(CN(C)C[C@@H]2OCCCC[C@@H](C)Oc3ccc(NC(=O)c4ccccc4)cc3C(=O)N([C@H](C)CO)C[C@@H]2C)cc1`, “inactive”; as for `c1ccc(Nc2ncnc3sc(-c4ccccc4)cc23)cc1`, “inactive”.
As for `COc1ccc(NC(=O)Nc2cccc3c2O[C@@H](CN(C)Cc2ccc(-c4ccccc4)cc2)[C@H](C)CN([C@@H](C)CO)C3=O)cc1`, the entry is “inactive”; as for `C[C@@H]1CN([C@@H](C)CO)C(=O)c2cccc(NC(=O)Nc3ccc(F)cc3)c2O[C@H]1CN(C)CC1CCCCC1`, “inactive”; as for `C[C@@H]1CCCCO[C@@H](CN(C)C(=O)Nc2ccc(C(F)(F)F)cc2)[C@H](C)CN([C@@H](C)CO)C(=O)c2cc(NS(=O)(=O)c3ccc(F)cc3)ccc2O1`, “inactive”.
Take `CC(C)NC(=O)N(C)C[C@H]1Oc2c(NS(=O)(=O)c3ccccc3)cccc2C(=O)N([C@@H](C)CO)C[C@@H]1C`: the cytotoxicity call was “inactive”.
Take `Cc1ccc(S(=O)(=O)N(C)C[C@H]2Oc3cc(C#Cc4ccncc4)ccc3S(=O)(=O)N([C@H](C)CO)C[C@@H]2C)cc1`: the cytotoxicity call was “inactive”.
With `C[C@@H]1CN([C@H](C)CO)C(=O)Cc2cc(NC(=O)NC3CCCCC3)ccc2O[C@@H]1CN(C)Cc1ccc(Cl)c(Cl)c1`, the cytotoxicity call was “active”.
The entry for `Cc1ccc(S(=O)(=O)N[C@H]2CC[C@@H](CC(=O)N3CCC(Cc4ccccc4)CC3)O[C@H]2CO)cc1` is “inactive”; for `Cc1ccc(S(N)(=O)=O)cc1` it is “inactive”.
The entry for `C[C@@H]1CN([C@@H](C)CO)C(=O)c2cc(NC(=O)Nc3ccc4c(c3)OCO4)ccc2O[C@@H](C)CCCCO[C@H]1CN(C)Cc1ccc(Cl)c(Cl)c1` is “inactive”.
`Fc1ccc(Nc2ncnc3sc(-c4ccccc4)cc23)cc1`: the cytotoxicity call was “active”.
As for `CC(C)NC(=O)N(C)C[C@H]1Oc2ccc(NC(=O)CCN3CCOCC3)cc2CC(=O)N([C@@H](C)CO)C[C@@H]1C`, the entry is “inactive”.
On to `COC1=C2C[C@@H](C)C[C@H](OC)[C@H](O)[C@@H](C)/C=C(\C)[C@H](OC(N)=O)[C@@H](OC)/C=C/C=C(\C)C(=O)NC(=CC1=O)C2=O`, for which the cytotoxicity call is “active”.
For the molecule `C[C@@H]1CN([C@H](C)CO)C(=O)c2cc(NC(=O)c3ccccc3)ccc2O[C@@H](C)CCCCO[C@H]1CN(C)Cc1ccc(Cl)c(Cl)c1`, the cytotoxicity call is “inactive”.
As for `C[C@H]1CN([C@@H](C)CO)S(=O)(=O)c2ccc(C#Cc3ccncc3)cc2O[C@@H]1CN(C)C(=O)Nc1ccc2c(c1)OCO2`, the entry is “inactive”.
Regarding `CC1CC=CC=CC=CC=CC(OC2OC(C)C(O)C(N)C2O)CC2OC(O)(CC(O)CC3OC3C=CC(=O)O1)CC(O)C2C(=O)O` (configuration not stated), the cytotoxicity call was “inactive”.
For `C[C@@H]1CN([C@@H](C)CO)C(=O)c2cc(NC(=O)c3ccncc3)ccc2O[C@@H](C)CCCCO[C@H]1CN(C)C(=O)Nc1ccccc1`, the cytotoxicity call was “inactive”.
With `CC(C)=CCCC(C)=CCO`, the cytotoxicity call is “inactive”.
The entry for `O=C(C[C@@H]1C=C[C@H](NC(=O)c2ccc3c(c2)OCO3)[C@H](CO)O1)NCc1ccc(Oc2ccccc2)cc1` is “inactive”; for `CC1(C)[C@@H](OC(=O)CCC(=O)O)CC[C@]2(C)[C@H]3C(=O)C=C4[C@@H]5C[C@@](C)(C(=O)O)CC[C@]5(C)CC[C@@]4(C)[C@]3(C)CC[C@@H]12` it is “inactive”.
As for `CCS(=O)(=O)NCC[C@@H]1CC[C@@H](NC(=O)C2CCOCC2)[C@H](CO)O1`, the entry is “inactive”; as for `CO[C@@H]1[C@@H](O)[C@H](O)[C@H](O)[C@H](O)[C@@H]1O`, “inactive”; as for `COC1CC(OC2C(C)=CCC3CC(CC4(CCC(C)C(C5CCCCC5)O4)O3)OC(=O)C3C=C(C)C(=NO)C4OCC(=CC=CC2C)C34O)OC(C)C1O` (configuration not stated), “active”.
As for `C=C(C)C1CCC2(CO)CCC3(C)C(CCC4C5(C)CCC(O)C(C)(C)C5CCC43C)C12` (configuration not stated), the entry is “active”; as for `C[C@H]1O[C@@H](O[C@H]2[C@@H](O)C[C@H](O[C@H]3[C@@H](O)C[C@H](O[C@H]4CC[C@@]5(C)[C@H](CC[C@@H]6[C@@H]5CC[C@]5(C)[C@@H](C7=CC(=O)OC7)CC[C@]65O)C4)O[C@@H]3C)O[C@@H]2C)C[C@H](O)[C@@H]1O`, “active”.
For `Cc1noc(C)c1S(=O)(=O)N(C)C[C@H]1Oc2ccc(NC(=O)Nc3ccc4c(c3)OCO4)cc2CC(=O)N([C@H](C)CO)C[C@@H]1C`, the cytotoxicity call was “inactive”.
As for `CC(C)NC(=O)Nc1cccc2c1O[C@@H](CN(C)C(=O)NC1CCCCC1)[C@@H](C)CN([C@@H](C)CO)C2=O`, the entry is “inactive”; as for `O=C(/C=C/c1cccc(-c2cn(-c3cccc(C(=O)N4CCC5(CC4)C(=O)NCN5c4ccccc4)c3)nn2)c1)NO`, “inactive”.
With `C[C@H](CO)N1C[C@H](C)[C@@H](CN(C)S(=O)(=O)c2cn(C)cn2)OCCCC[C@H](C)Oc2ccc(NC(=O)Nc3ccc(C(F)(F)F)cc3)cc2C1=O`, the cytotoxicity call was “active”.
The entry for `Cc1noc(C)c1NC(=O)Nc1ccc2c(c1)C(=O)N([C@@H](C)CO)C[C@@H](C)[C@@H](CN(C)Cc1ccc(Oc3ccccc3)cc1)O2` is “inactive”.

These data come from the antibiotic and cytotoxicity screens of Wong et al. (2023).
